Assay outcomes from PubChem.
PLK1 PBD block = qHTS for Inhibitors of PLK1-PDB (polo-like kinase 1 - polo-box domain): Primary Screen | Potency, µM, for the others: max response, negative = inhibition, hits mostly inhibitors | 360,000 compounds, 2.8% hits | Serine/threonine-protein kinase PLK1 (Homo sapiens), P53350 | Plk1 PBD binding of FITC phosphopeptide, fluorescence polarization | AID 720504, 2013; note: potency is the fitted concentration of half-maximal effect; series mostly up to about 57 µM; % is set by controls: 0 for no effect and ±100 for the full control effect; nearly all actives have a fitted effect of over 65% in size
JMJD2A Tudor = qHTS Assay for Inhibitors of JMJD2A-Tudor Domain; 390,000 compounds, 4.4% hits; Lysine-specific demethylase 4A (Homo sapiens), O75164; AlphaScreen JMJD2A-Tudor / H3K4me3 peptide binding; Potency, µM (top dose mostly 114 µM), for inactives: top-dose activity change, negative = inhibition, most hits filed as inhibitors; note: potency is the fitted concentration of half-maximal effect; % is set by controls: 0 for no effect and ±100 for the full control effect; nearly all actives have a fitted effect of over 50% in size
KAT2A inh = qHTS Assay for Inhibitors of GCN5L2; Potency, µM (titrated, usually from 58.9 µM), for the others: at the top dose activity change, negative = inhibition, actives largely listed as inhibitors; GCN5L2 HAT assay, ThioGlo1 CoA-SH fluorescence; 390,000 compounds, 0.21% hits; note: potency is the fitted concentration of half-maximal effect; % is set by controls: 0 for no effect and ±100 for the full control effect
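Titration-based screen in which CoA formation is detected via maleimide probe ThioGlo1 (50uM) turning fluorescent on thiol reaction; substrates H3(1-25) 75uM and acetyl-CoA 70uM, GCN5L2 20nM, 20 min incubation at room temperature.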
BAZ2B block = qHTS Assay for Inhibitors of BAZ2B. 360,000 compounds, 4.4% hits. Bromodomain adjacent to zinc finger domain protein 2B (Homo sapiens), Q9UIF8. Potency, µM (highest dose often 114 µM), inactives show at the highest dose activity change, negative = inhibition, hits mostly inhibitors. AID 504333, 2011. AlphaScreen BAZ2B-H3K14Ac peptide displacement; note: potency is the fitted concentration of half-maximal effect; % is set by controls: 0 for no effect and ±100 for the full control effect; nearly all actives have a fitted effect of over 60% in size
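Compounds, titrated to a top concentration of 110 uM, were incubated 30 min at room temperature with preformed BAZ2B/acetyl-K14 H3 peptide complex (50 nM each). Proximity signal was measured by AlphaScreen after 20 min with beads.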
HP1b binding inh = HTS for Inhibitors of HP1-beta Chromodomain Interactions with Methylated Histone Tails. Potency, µM (highest dose often 114 µM), for the others: at the highest dose activity change, negative = inhibition, most hits filed as inhibitors. AlphaScreen HP1-beta / biotin-H3K9me3 peptide binding. 390,000 compounds, 0.56% hits. Chromobox protein homolog 1 (Homo sapiens), P83916; note: potency is the fitted concentration of half-maximal effect; nearly all actives have a fitted effect of over 70% in size
Target sequence (P83916 whole entry, looked up): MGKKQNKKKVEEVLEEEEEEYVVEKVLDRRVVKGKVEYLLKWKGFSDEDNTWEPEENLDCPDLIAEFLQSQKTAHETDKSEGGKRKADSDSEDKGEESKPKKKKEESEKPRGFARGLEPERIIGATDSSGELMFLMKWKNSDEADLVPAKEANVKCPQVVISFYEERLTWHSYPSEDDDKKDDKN
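AlphaScreen: HP1-beta (50 nM) preformed 30 min with biotin-H3(1-18)K9me3 peptide (50 nM) in PBS pH 7.4, 0.01% Tween-20. Compound added for 30 min at RT, then streptavidin donor/nickel chelate acceptor beads (10 ug/mL) for 30 min.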
PI5P4K alpha inh = qHTS for Inhibitors of phosphatidylinositol 5-phosphate 4-kinase (PI5P4K); Phosphatidylinositol 5-phosphate 4-kinase type-2 alpha (Homo sapiens), P48426; PI5P4Kalpha enzyme, ADP-Glo luminescence, 60 min; hits give low values; max response, %; 330,000 compounds, 1.2% hits; AID 652105, 2013; active = max response of -50% or lower; inconclusive = between -30% and -50%; inactive = -30% or higher; note: value at the top dose of about 77 µM; % is set by controls: 0 for no effect and ±100 for the full control effect
Target sequence (P48426 whole entry, looked up): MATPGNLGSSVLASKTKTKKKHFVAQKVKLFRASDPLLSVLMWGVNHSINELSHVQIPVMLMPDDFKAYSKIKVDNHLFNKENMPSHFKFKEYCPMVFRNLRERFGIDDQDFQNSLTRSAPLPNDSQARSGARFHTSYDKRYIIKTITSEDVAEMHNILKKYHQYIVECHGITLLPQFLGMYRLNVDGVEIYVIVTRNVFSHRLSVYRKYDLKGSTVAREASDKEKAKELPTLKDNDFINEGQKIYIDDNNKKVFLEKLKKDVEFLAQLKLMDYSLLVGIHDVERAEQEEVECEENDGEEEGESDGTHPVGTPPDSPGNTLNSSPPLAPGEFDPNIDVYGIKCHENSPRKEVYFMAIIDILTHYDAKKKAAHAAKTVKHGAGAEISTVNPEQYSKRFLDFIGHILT
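Single end-point luminescence (ADP-Glo) quantified ADP from PI5P4Kalpha turnover; ATP 5 microM final, 1 h at RT, 0.1% CHAPS and 0.28 mM EGTA in HEPES pH 7.4.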
JMJD2E inh = Confirmation qHTS Assay for Inhibitors of Human Jumonji Domain Containing 2E (JMJD2E); shares compounds with JMJD2A Tudor; Recombinant JMJD2E, FDH-coupled NADH fluorescence (FDH is formaldehyde dehydrogenase); Potency, µM (highest dose often 56.8 µM), for the others: at the top dose activity change, negative = inhibition, hits mostly inhibitors; AID 2677, 2010; 140 compounds, 93% hits
FDH inh = Counterscreen for JMJD2E Inhibitors: qHTS Assay for Inhibitors of Formaldehyde Dehydrogenase (FDH); shares compounds with JMJD2A Tudor; FDH enzyme assay, NADH fluorescence kinetic; Potency, µM (series often up to 56.7 µM), inactives show top-dose activity, negative = inhibition, hits mostly inhibitors; 140 compounds, 10% hits; AID 2680, 2010
G9a confirm = qHTS Assay for Inhibitors of Histone Lysine Methyltransferase G9a: Hit Confirmation | G9a H3K9 monomethylation, AlphaScreen, 2 h | 370 compounds, 89% hits | shares compounds with JMJD2A Tudor | Potency, µM, most hits filed as inhibitors; note: potency is the fitted concentration of half-maximal effect; nearly all actives have a fitted effect of over 65% in size
* marks the source's active call; other numbers are inactive results; u = inconclusive; x = no result given; [ ] = dose if it differs, or a comment. Sampled rows, rich in hits. Any-hit rate of the full collection: about 7%. Unless noted, calls come from the whole dose curve; as a rule, active = well fitted curve in the direction sought with a large enough effect; inconclusive = small, poorly fitted or top-dose-only effect, or another doubt; inactive = no such curve, though single readings can be large; an effect the other way counts as inactive or inconclusive.

SMILES	PLK1 PBD block	JMJD2A Tudor	KAT2A inh	BAZ2B block	HP1b binding inh	PI5P4K alpha inh	G9a confirm	others
COc1ccc(Br)cc1CNc1ccc(O)cc1	29.9µM*	u	0.8%	39.8µM*	u	-29.2	3.17*
COc1ccc(Cc2nnc(SCC(=O)NC3CCCCC3)n2C)cc1	-3.2%	-3.4%	0.8%	-0.5%	28.7%	x	10*
Cc1cc(C)c(NC(=O)c2ccc3c(c2)NC(=O)C(C)S3)c(C)c1 (centres undefined)	-4.4%	-14.4%	7.1%	-1.4%	19.7%	-2.1	x
CSc1ccccc1NC(=O)Cn1nc([N+](=O)[O-])cc1C	u	-21.5%	2.0%	-1.9%	33.4%	3.3	x
CCOC(=O)C1CCN(C(=O)Cc2cccc3ccccc23)CC1	-0.4%	2.2%	-7.9%	11.6%	23.9%	-7.7	17.8*
O=C(Cc1ccccc1F)Nc1cccc2cccnc12	-2.7%	10.7%	-1.6%	10.3%	42.2%	0.1	x
COc1ccc(N2CCC(CNC(=O)Nc3ccccc3)C2)cc1 (centres undefined)	-2.9%	17.8µM*	-0.7%	50.1µM*	44.7µM*	x	1*
COc1ccc(N=C2C(=O)Nc3ccccc32)cc1	-8.3%	-23.9%	-0.5%	5.8%	-2.0%	x	x
O=C(NC1CC1)c1sc2cc([N+](=O)[O-])ccc2c1Cl	1.1%	-8.9%	-1.4%	-29.5%	7.4%	-2.6	x
Oc1ccc(NCc2ccccc2OCc2ccccc2Cl)cc1	x	u	-2.6%	25.1µM*	-10.0%	x	11.5*
CCOC(=O)CCCCC(=O)c1[nH]c(=O)[nH]c1C[n+]1ccccc1	x	x	-2.5%	-7.5%	x	x	x
Cn1cnc2cc(NCc3ccccc3Cl)ccc21	0.1%	u	-1.7%	-31.1%	-7.3%	0.9	x
CCn1c(CSc2nc3ccccc3s2)nnc1SCC(=O)c1ccc(O)c(O)c1	-13.8%	44.7µM*	-8.3%	35.5µM*	-6.1%	x	1.42*
CN(CC(=O)Nc1ccc(N2CCOCC2)cc1)Cc1c(O)ccc2ccccc12	4.74µM*	56.2µM*	-5.6%	u	-1.4%	-27.0	0.252*
CCN(c1ccc(NC(=O)CCc2nc3sc4c(c3c(=O)[nH]2)CCCC4)cc1)C(C)C	-8.8%	u	-12.1%	-33.4%	-20.9%	-11.7	2.24*
CCCn1cnc2cc(NCc3ccccc3OCC)ccc21	x	56.2µM*	-7.8%	39.8µM*	u	x	2.57*
CN(C)c1ccc(CNc2ccc3c(c2)ncn3C)cc1	-12.8%	17.8µM*	-3.0%	17.8µM*	20µM*	x	10*
CCNc1ccc(S(=O)(=O)N2CCCCC2)cn1	1.2%	-9.4%	1.7%	-1.9%	55.3%	-5.8	x
Cc1ccc(NC(=O)Nc2nnc(-c3ccncc3)s2)cc1C	-3.3%	-24.2%	-4.7%	-16.2%	46.3%	-1.5	x
Cc1ccc(S(=O)(=O)Nc2cccc(NC(=O)CN3CCCCC3)c2)cc1	-21.2%	u	-2.7%	u	u	0.5	2.83*
CS(=O)(=O)N1CCN(c2ccc(NC(=S)NC(=O)c3cccs3)cc2)CC1	-10.2%	-15.6%	-12.6%	5.1%	20.5%	1.6	x
O=C(NCCc1c[nH]c2ccccc12)OCCSS(=O)(=O)O	-27.7%	-20.7%	-0.5%	-26.8%	11.6%	-14.9	x
Cc1ccc(SCC(=O)Nc2ccc3oc(-c4cccc(C)c4)nc3c2)cc1	x	-7.6%	-12.4%	-4.0%	30.2%	x	x
Oc1ccc(NCc2ccccc2OCc2ccccc2F)cc1	-11.0%	56.2µM*	-8.0%	44.7µM*	u	-22.5	x	JMJD2E inh=20µM*;FDH inh=u
Cc1nc2ccc(CCO)cc2s1	-18.0%	-6.5%	-3.3%	1.1%	40.2%	0.2	u
SMILES	PLK1 PBD block	JMJD2A Tudor	KAT2A inh	BAZ2B block	HP1b binding inh	PI5P4K alpha inh	G9a confirm	others
COc1ccc(C)cc1NC(=O)C(NCC(O)c1ccccc1)c1ccccc1 (centres undefined)	-4.3%	10µM*	-6.0%	22.4µM*	u	6.0	14.2*
c1ccc(-n2nnnc2SCc2cn3ccccc3n2)cc1	u	-29.0%[57.1 µM]	-6.8%	u	-14.3%	1.3	28.3*
CC1CCC(NC(=O)C2(C)Cc3ccccc3C(=O)N2Cc2ccc(F)cc2)CC1 (centres undefined)	x	-2.2%	2.2%	0.9%	30.9%	x	x
CCOC(=O)c1ccccc1NC(=O)N(Cc1ccc(C)cc1)Cc1cccn1-c1nnc(N2CCCC2=O)s1	x	9.8%	0.5%	-2.0%	42.5%	x	u
Cn1nnnc1SCC(=O)Nc1ccc(Br)cc1Cl	-2.2%	9.4%	-8.8%	-23.8%	42.8%	2.5	u
Cc1ccc(C(C)NC(=O)Cc2cccs2)cc1C (centres undefined)	-7.6%	-26.1%	-1.9%	-19.6%	4.7%	-29.0	x
COc1ccc(/C=C/C(=O)N(C(C)C)C(C)C)cc1Br	-0.8%	-8.8%	-9.6%	-2.4%	17.4%	x	x
COc1ccc(O)c(CNc2ccccc2F)c1	-3.6%	-29.0%	-8.2%	x	2.5%	2.8	28.3*
CCCCn1cnc2cc(NCc3ccc(OCC)cc3)ccc21	x	39.8µM*	-1.8%	22.4µM*	u	x	6.46*
CCOc1ccc(CNc2ccc3c(c2)nc(C)n3C)cc1	-6.9%	-35.1%	2.0%	-9.4%	-10.2%	0.8	6.32*
